Screens: PubChem, National Center for Advancing Translational Sciences (NCATS)
Most compounds without a hit are left out; they make up all but 9.4% or so of the library.
Rab9 promoter act = Rab9 promoter activation | Huh7 Rab9 promoter-luciferase reporter, luminescence, 24 h | Potency, µM (series often up to 9.22 µM), hits mostly activators | 320,000 tested, 2.8% active | AID 485297; further: nearly all actives have a fitted effect of over 60% in size
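Luminescence read-out: Huh7 cells stably expressing Rab9-luciferase, treated 24 h with compound at 37 °C, then lysed with luciferase reagent for 10 min at ambient before reading.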
ELG1 genotoxic = inducers of genotoxicity in HEK293T ELG1-luciferase cells; HEK293T ELG1-luciferase reporter, luminescence, 16 h; Potency, µM (highest dose often 46 µM), actives largely listed as activators; 330,000 tested, 1.3% active; AID 504466; further: nearly all actives have a fitted effect of over 60% in size
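After overnight (16 hr) compound treatment at 37 °C, ELG1-luciferase HEK293T cells were lysed with ONE-Glo; luminescence quantified 30 min later at room temperature.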
ELG1 DNA repair = ELG1-dependent DNA repair inhibition; HEK293T ELG1-luciferase reporter, luminescence, 16 h; DNA damage induced by 5-fluorouridine; Potency, µM (doses to about 46.1 µM), most hits filed as inhibitors; 330,000 tested, 2.3% active; further: nearly all actives have a fitted effect of over 55% in size
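Cells (2,000 per well) received 5-fluorouridine plus test compound or DMSO and were incubated 16 hr at 37 °C, 5% CO2. Luciferase activity was read by luminescence 30 min after ONE-Glo addition; signal suppression marked inhibition of damage-induced ELG1 function.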
SMN2 splice up = increases expression of the SMN2 splice variant; HEK293 SMN2-luciferase splicing reporter, luminescence, 30-36 h; Potency, µM (titrated, usually from 46.1 µM), hits mostly activators; 210,000 tested, 2.8% active; AID 1458; further: nearly all actives have a fitted effect of over 55% in size
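HEK293 cells carry an SMN2 minigene-luciferase reporter in which exon 7 inclusion puts luciferase in frame. Cells were seeded at 2000 cells/well, attached for 10-12 hours, then exposed to compounds for 30-36 hours at 37C before ONE-Glo luminescence.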
FLuc modulator = counter-screen for miR-21 project: firefly luciferase inhibitors or activators; P08659; purified FLuc, Km substrates, luminescence inhibition; Potency, µM (highest dose often 57.5 µM), usual class: inhibitors; 360,000 tested, 6.9% active; AID 588342; further: nearly all actives have a fitted effect of over 55% in size
Target sequence (P08659 whole entry, looked up): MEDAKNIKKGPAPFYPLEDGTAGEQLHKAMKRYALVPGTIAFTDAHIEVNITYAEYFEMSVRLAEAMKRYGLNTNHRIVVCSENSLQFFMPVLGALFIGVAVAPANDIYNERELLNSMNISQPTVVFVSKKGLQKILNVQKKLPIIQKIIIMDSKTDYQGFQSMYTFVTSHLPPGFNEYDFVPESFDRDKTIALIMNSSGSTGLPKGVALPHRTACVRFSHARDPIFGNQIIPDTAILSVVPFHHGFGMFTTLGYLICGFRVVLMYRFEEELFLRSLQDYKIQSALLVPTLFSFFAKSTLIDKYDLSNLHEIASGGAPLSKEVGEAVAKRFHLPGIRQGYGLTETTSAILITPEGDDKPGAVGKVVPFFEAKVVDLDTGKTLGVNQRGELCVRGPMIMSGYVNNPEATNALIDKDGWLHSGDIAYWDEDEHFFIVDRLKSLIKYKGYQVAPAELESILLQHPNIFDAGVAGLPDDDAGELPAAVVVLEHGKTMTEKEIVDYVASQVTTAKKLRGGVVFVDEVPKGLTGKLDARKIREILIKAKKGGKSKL
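Purified P. pyralis luciferase, 10 nM final, with Km-level 10 uM D-luciferin and 10 uM ATP in 50 mM Tris acetate pH 7.5, 10 mM Mg acetate, 0.01% Tween-20, 0.05% BSA; 6-point qHTS titration about 60 µM downward; luminescence read.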
NPC1 promoter act = NPC1 promoter activation; Huh7 NPC1 promoter luciferase reporter, 24 h; Potency, µM (highest dose often 9.22 µM), hits mostly activators; 320,000 tested, 2.4% active; further: nearly all actives have a fitted effect of over 60% in size
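Huh7 cells stably carrying NPC1 promoter–luciferase, plated in Opti-MEM with 10% FBS for 2 h, were exposed to compound in DMSO for 24 h at 37 °C; luciferase reagent was added for 10 min and luminescence read.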
Numbers stand for hits; [ ] = dose if it differs, or a comment. The call rests on the fitted dose curve; in most records, active means well fitted curve in the direction sought with a large enough effect; inconclusive means small, poorly fitted or top-dose-only effect, or another doubt; inactive means no such curve, though single readings can be large; an effect the other way counts as inactive or inconclusive.

`COCCN(C(=O)C1CC1)c1nnc(-c2ccc(C)cc2)s1` gave Rab9 promoter act inactive, ELG1 genotoxic inactive, ELG1 DNA repair inactive, SMN2 splice up inactive, FLuc modulator inconclusive and NPC1 promoter act inactive.
For CCS(=O)(=O)N1CCc2cc(C(=O)NC(C)c3ccccc3)ccc21 (centres undefined) the results were FLuc modulator inactive.
For COc1cccc(C(=O)Nc2ccc(C(F)(F)F)n(C)c2=O)c1 the results were Rab9 promoter act 2.8µM, ELG1 genotoxic inconclusive, ELG1 DNA repair inconclusive, FLuc modulator 6µM and NPC1 promoter act 2.8µM.
Screening COc1cccc2c1-c1c(C(=O)O)cccc1C2=O returned Rab9 promoter act inactive, ELG1 genotoxic inactive, ELG1 DNA repair inactive, FLuc modulator inactive and NPC1 promoter act inactive.
`N#C/C(=C\c1ccc(Cl)cc1Cl)c1nc(-c2cccc(Cl)c2)cs1` gave SMN2 splice up inactive and FLuc modulator inactive.
Screening Cc1ccc(NC(=O)c2noc3c2CCc2ccccc2-3)cc1 returned Rab9 promoter act 2.82µM, ELG1 genotoxic 20.6µM, ELG1 DNA repair inconclusive, SMN2 splice up inconclusive, FLuc modulator 7.57µM and NPC1 promoter act 3.98µM.
For CCOc1cccc2sc(N(Cc3cccnc3)C(=O)C3CCCCC3)nc12 the results were FLuc modulator inactive.
`CC(C)c1ccc(NC(=O)c2cccnc2)cc1` gave Rab9 promoter act 4µM, ELG1 genotoxic 21µM, ELG1 DNA repair inconclusive, SMN2 splice up inconclusive, FLuc modulator 17µM and NPC1 promoter act inconclusive.
For COc1cc(NC(=S)Nc2ccccn2)cc(OC)c1 the results were Rab9 promoter act inactive, ELG1 genotoxic inactive, ELG1 DNA repair inactive, SMN2 splice up inactive, FLuc modulator 9.5µM and NPC1 promoter act inactive.
For N#C/C(=C\c1ccc2c(c1)OCO2)C(N)=S the results were Rab9 promoter act inactive, ELG1 genotoxic inactive, ELG1 DNA repair inactive, FLuc modulator inactive and NPC1 promoter act inactive.
`CC(C)(C)c1ccc(C(=O)NCc2ccc(Cl)cc2)cc1` gave Rab9 promoter act inactive, ELG1 genotoxic inactive, ELG1 DNA repair inconclusive, SMN2 splice up inactive, FLuc modulator inactive and NPC1 promoter act inactive.
Cc1ccc(C(=O)Nc2ccccc2-c2ccccc2)o1 was read as Rab9 promoter act inactive, ELG1 genotoxic inactive, ELG1 DNA repair inactive, SMN2 splice up inactive, FLuc modulator inconclusive and NPC1 promoter act inactive.
Clc1nc2ccccc2cc1/C=N/Nc1nc2ccccc2[nH]1 was read as Rab9 promoter act 2.5µM, ELG1 genotoxic inconclusive, ELG1 DNA repair inconclusive, SMN2 splice up 7.9µM, FLuc modulator 0.19µM and NPC1 promoter act 3.5µM.
Screening Cc1ccc(-n2nnnc2CNC(=O)c2ccccc2F)cc1C returned FLuc modulator inactive.
`O=C(O)c1ccccc1C(=O)Nc1ccc(Br)c2cccnc12` gave Rab9 promoter act inactive, ELG1 genotoxic inactive, ELG1 DNA repair inactive, SMN2 splice up inactive, FLuc modulator 24µM and NPC1 promoter act inactive.
For CCOC(=O)/C(C#N)=C/c1ccc(OC)c(OC)c1 the results were Rab9 promoter act inactive, ELG1 genotoxic inactive, ELG1 DNA repair inactive, FLuc modulator inactive[2.3 µM] and NPC1 promoter act inactive.
For COc1cc(C(=O)Nc2ccc3c(c2)OCCO3)ccc1OC(F)F the results were Rab9 promoter act 2.8µM, ELG1 genotoxic inconclusive, ELG1 DNA repair inconclusive, SMN2 splice up 14µM, FLuc modulator 6µM and NPC1 promoter act 3.2µM.
Screening COc1ccc(-n2nc(C(=O)NCC(=O)NCCCN3CCOCC3)c3ccccc3c2=O)cc1OC returned Rab9 promoter act inactive, ELG1 genotoxic inactive, ELG1 DNA repair inactive, FLuc modulator inactive and NPC1 promoter act inactive.
`Cn1cc(/C=C2\SC(=O)N(c3ccc(O)cc3)C2=O)c2ccccc21` gave Rab9 promoter act inconclusive, ELG1 genotoxic inactive, ELG1 DNA repair inconclusive, FLuc modulator inconclusive and NPC1 promoter act inconclusive.
COc1ccccc1Nc1nc(-c2cccc(N3C(=O)c4ccccc4C3=O)c2)cs1 was read as Rab9 promoter act inactive, ELG1 genotoxic inactive, ELG1 DNA repair inactive, SMN2 splice up inactive, FLuc modulator 6.7µM and NPC1 promoter act inactive.
For COc1ccc2c(c1)C(=O)[C@@H](O)[C@H](c1ccc(OC)c(Br)c1)O2 the results were Rab9 promoter act inactive, ELG1 genotoxic inconclusive, ELG1 DNA repair inconclusive, SMN2 splice up inactive, FLuc modulator inconclusive and NPC1 promoter act inactive.
`CC(=C\c1ccccc1)/C=C1/SC(=O)N(CCCC(=O)Nc2ccc(C(=O)O)cc2)C1=O` gave Rab9 promoter act inactive, ELG1 genotoxic inconclusive, ELG1 DNA repair inconclusive, SMN2 splice up inactive, FLuc modulator 17µM and NPC1 promoter act inactive.
For COc1cccc(-n2c(=O)c3sc4ccccc4c3n(CC(=O)NC3CCCCC3)c2=O)c1 the results were SMN2 splice up inactive and FLuc modulator inactive.
CCOc1ccc2oc(C(=O)N(Cc3nnc(-c4ccccc4Cl)o3)C3CC3)c(C)c2c1 was read as Rab9 promoter act inactive, ELG1 genotoxic inconclusive, ELG1 DNA repair 9.2µM, FLuc modulator inactive and NPC1 promoter act inactive.
Cc1cccc(-n2ncc3c(N(C)C4CCCCC4)ncnc32)c1 was read as Rab9 promoter act inactive, ELG1 genotoxic 0.46µM, ELG1 DNA repair inconclusive, FLuc modulator 0.17µM and NPC1 promoter act inactive.
`COC(=O)c1sccc1NC(=O)Nc1ccc(F)cc1` gave Rab9 promoter act inactive, ELG1 genotoxic inactive, ELG1 DNA repair inactive, FLuc modulator 8.5µM and NPC1 promoter act inactive.
Cc1cccc(-n2cc(-c3ccccc3)c3c(NC(C)C)ncnc32)c1 was read as FLuc modulator inactive.
`Cc1ccc(NC(=O)/C=C/c2cccc([N+](=O)[O-])c2)nc1` gave Rab9 promoter act inactive, ELG1 genotoxic inactive, ELG1 DNA repair inconclusive, SMN2 splice up inactive, FLuc modulator inactive and NPC1 promoter act inactive.
Screening Cc1cnc(C(=O)Nc2cccc(-c3nnc4n3CCCCC4)c2)cn1 returned Rab9 promoter act inactive, ELG1 genotoxic inactive, ELG1 DNA repair inactive, SMN2 splice up inactive, FLuc modulator inactive and NPC1 promoter act inactive.
`CCCCC(=O)Nc1nc2ccc(C(=O)OC)cc2s1` gave Rab9 promoter act 2.24µM, ELG1 genotoxic inconclusive, ELG1 DNA repair inconclusive, SMN2 splice up inconclusive, FLuc modulator inconclusive and NPC1 promoter act inconclusive.
For Nc1c(-c2ccccc2)c(CSc2nc3ccccc3[nH]2)nn1-c1ccc(Cl)cc1 the results were Rab9 promoter act inactive, ELG1 genotoxic inactive, ELG1 DNA repair 6.5µM, SMN2 splice up inactive, FLuc modulator inactive and NPC1 promoter act inactive.
For Cn1c(=O)oc2cc(S(=O)(=O)N3CCCC(C(=O)N4CC=C(c5ccccc5)CC4)C3)ccc21 (centres undefined) the results were Rab9 promoter act inactive, ELG1 genotoxic inactive, ELG1 DNA repair 5.8µM, SMN2 splice up inactive, FLuc modulator inactive and NPC1 promoter act inactive.
Cn1c(=O)oc2cc(S(=O)(=O)N3CCCC(C(=O)NC4CCCc5ccccc54)C3)ccc21 (centres undefined) was read as Rab9 promoter act inactive, ELG1 genotoxic inactive, ELG1 DNA repair 2.9µM, SMN2 splice up inactive, FLuc modulator inactive and NPC1 promoter act inactive.
